According to PubChem BioAssay AID1210 (NMMLSC, 2008):
The source made the active and inactive calls.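 Rule for the calls: active = blocks over 70% of labeled estradiol binding at 10 µM, or over a set limit at 100 nM; inactive = the rest.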

target: Estrogen receptor beta (Homo sapiens) (UniProt Q92731); test: ERbeta ligand binders by competition, primary screen, cell-based, Cos7 ERbeta-GFP, flow cytometry (AID 1210); settings: fluorescent estrogen binding, at 10 µM, stronger effect = higher value;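 note: 0% = DMSO vehicle wells and 100% = complete loss of labeled estradiol signal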
Sequence (Q92731 whole entry, looked up): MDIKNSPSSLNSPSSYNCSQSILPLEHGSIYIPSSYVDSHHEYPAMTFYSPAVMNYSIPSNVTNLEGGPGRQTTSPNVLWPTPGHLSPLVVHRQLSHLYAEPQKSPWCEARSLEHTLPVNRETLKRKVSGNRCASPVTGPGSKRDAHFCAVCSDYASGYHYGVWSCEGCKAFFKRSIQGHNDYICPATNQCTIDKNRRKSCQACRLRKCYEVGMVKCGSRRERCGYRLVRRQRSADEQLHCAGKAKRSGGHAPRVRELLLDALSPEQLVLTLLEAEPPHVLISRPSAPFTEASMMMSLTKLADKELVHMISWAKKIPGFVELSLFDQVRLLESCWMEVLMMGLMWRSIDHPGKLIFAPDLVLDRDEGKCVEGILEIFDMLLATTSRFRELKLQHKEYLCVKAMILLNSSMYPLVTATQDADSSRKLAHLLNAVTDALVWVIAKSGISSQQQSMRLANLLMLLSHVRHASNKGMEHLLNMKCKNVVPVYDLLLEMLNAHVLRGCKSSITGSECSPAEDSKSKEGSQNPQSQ

Compound	inhibition
Cc1ccc(-c2cc(C(=O)NCc3ccco3)c3ccccc3n2)o1	36% (inactive)
Cc1ccc(S(=O)(=O)Cc2ccc(C(=O)N3CCc4ccccc4C3)o2)cc1	43% (inactive)
Cc1sc2ncnc(SCC(=O)NC(=O)NCc3ccco3)c2c1C	47% (inactive)
Cc1nn(-c2ccccc2)c2sc(C(=O)c3c(N)n(C)c(=O)n(C)c3=O)cc12	22% (inactive)
CCOc1cccc2cc(-c3cn4cc(C)ccc4n3)c(=O)oc12	27% (inactive)
Cc1ccc(-n2nnnc2SCC(=O)Nc2ccc3c(c2)COC3=O)cc1C	15% (inactive)
COc1ccc(CCn2c(SCC(=O)Nc3cc(C)on3)nc3ccsc3c2=O)cc1OC	66% (inactive)
CCOC(=O)CN1C(c2ccc(O)cc2)Nc2ccc(Br)cc2C1c1ccccc1 (configuration not stated)	48% (inactive)
CN(C)C(=O)c1ccc2c(c1)C1C3CCC(C3)C1C(c1ccccc1)N2 (configuration not stated)	0% (inactive)
O=C(COC(=O)CCC(=O)c1cccs1)NCc1ccco1	54% (inactive)
O=C(c1cc2ncc(Br)cn2n1)N1CCOCC1	68% (inactive)
CCOc1ccc(Nc2oc(-c3ccccc3Cl)nc2C#N)cc1	25% (inactive)
Cc1ccc(OCCN2CCN(CC(O)Cn3c4ccccc4c4ccccc43)CC2)cc1 (configuration not stated)	62% (inactive)
CC(=O)c1sc2nc(SCC(=O)N3CCCCC3)[nH]c(=O)c2c1C	27% (inactive)
C[C@@H]1O[C@@H](Oc2c(-c3cc(O)c(O)c(O)c3)oc3cc(O)cc(O)c3c2=O)[C@H](O)[C@H](O)[C@H]1O	31% (inactive)
Cc1oc2cc(O)ccc2c(=O)c1Oc1ccccc1	22% (inactive)
CSc1ccc(S(=O)(=O)Nc2cccc(F)c2)cc1	21% (active)
c1ccc(Cc2nnc3sc(-c4ccco4)nn23)cc1	18% (inactive)
O=C1OC(c2ccc(O)cc2)(c2ccc(O)cc2)c2ccccc21	51% (inactive)
Nc1ccc(N2CCN(C(=O)c3ccco3)CC2)cc1	49% (inactive)
O=C(Cc1ccccc1)Nc1ccc2oc(-c3cccnc3)nc2c1	65% (inactive)
CCn1nnc(NC(=O)CSc2ccc(Cl)cc2)n1	13% (active)

same assay, conditions: fluorescent estrogen binding, ligand binding inhibition, at 0.1 µM, stronger effect = higher value

Compound	inhibition [%]
COc1ccc(NC(=O)CSc2nc3ccccc3c3nc4ccccc4n23)cc1	44
O=C(CSc1nc(C2CCCCC2)n(-c2ccccc2)n1)NCC(F)(F)F	21
Cc1ccc(Nc2nnc(SCC(=O)NCc3ccco3)s2)cc1	18
Cc1cc(Cl)ccc1OCC(=O)OC(C)C(=O)N(C)C (configuration not stated)	12
CC1(C)N=C(N)N=C(N)N1c1ccc(C(=O)O)cc1	11
O=S(=O)(/N=C(/Sc1ccccc1)c1ccccc1)c1ccccc1	20
O=C(c1cc2sccc2n1Cc1ccccc1)N1CCc2ccccc21	2
Cc1c(C(=O)OCc2ccccc2)[nH]c2c1C(=O)CC(c1ccco1)C2 (configuration not stated)	17
CCc1ccc(Nc2nc(N)nc(CSc3nnnn3-c3ccccc3)n2)cc1	8
COc1cc2c(cc1OC)C(Cc1ccc(O)cc1)N(C)CC2 (configuration not stated)	6
COc1ccc(OC)c(/C=N/c2oc(-c3ccco3)c(-c3ccco3)c2C#N)c1	31
COc1cc(NC(=O)c2cccs2)c(C(=O)OCC(=O)NC(=O)NCc2ccccc2)cc1OC	17
CC(O)C1CCC2C3CC[C@H]4CC(O)CCC4(C)C3CC3(OCCO3)C12C (some centres not stated)	13
O=C1Nc2ccccc2SC(c2ccccc2)C1O (configuration not stated)	26
O=C(CSc1nnnn1-c1ccccc1)Nc1nsc(-c2ccc(Cl)cc2)n1	21
COc1ccc(NC(=O)C(NC(=O)c2ccc(=O)[nH]c2)c2ccc(C)cc2)cc1 (configuration not stated)	12
Cc1ccc(-c2cc(C(=O)NCc3ccco3)c3ccccc3n2)o1	47
Cc1ccc(S(=O)(=O)Cc2ccc(C(=O)N3CCc4ccccc4C3)o2)cc1	10
Cc1sc2ncnc(SCC(=O)NC(=O)NCc3ccco3)c2c1C	14
Cc1nn(-c2ccccc2)c2sc(C(=O)c3c(N)n(C)c(=O)n(C)c3=O)cc12	32
CCOc1cccc2cc(-c3cn4cc(C)ccc4n3)c(=O)oc12	16
Cc1ccc(-n2nnnc2SCC(=O)Nc2ccc3c(c2)COC3=O)cc1C	2
COc1ccc(CCn2c(SCC(=O)Nc3cc(C)on3)nc3ccsc3c2=O)cc1OC	18
CCOC(=O)CN1C(c2ccc(O)cc2)Nc2ccc(Br)cc2C1c1ccccc1 (configuration not stated)	23
CN(C)C(=O)c1ccc2c(c1)C1C3CCC(C3)C1C(c1ccccc1)N2 (configuration not stated)	51
